GDH-TPI counter-1 = GDH-TPI coupling enzyme inhibitors, primary screen, artefact control for M. tuberculosis FBA inhibitor project, biochemical, absorbance, full deck | GDH-TPI coupled enzyme counterscreen, NADH absorbance | inhibition, % at 4.8 µM | 360,000 compounds, 1.2% hits | AID 588335, 2011;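 also: 0% = DMSO wells and 100% = wells lacking the enzyme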
CCHF vOTU inh = CCHFV vOTU protease inhibitors, primary screen, biochemical, Pep-AMC substrate, fluorescence. inhibition, % at 11.5 µM. 370,000 compounds, 0.55% hits. AID 651958, 2012; also: 0% = vehicle wells with enzyme and 100% = no enzyme wells
Mtb FBA inh = Mtb FBA enzyme inhibitors, primary screen, biochemical, fluorescence, strain H37Rv. Fructose-bisphosphate aldolase (Mycobacterium tuberculosis (strain ATCC 25618 / H37Rv)), …. purified M. tuberculosis FBA, fluorescence read-out. inhibition, % at 1 µM. 360,000 compounds, 2.3% hits. AID 588726, 2011; in the data active = inhibition above about 27%;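 also: 0% = vehicle and 100% = reference inhibitor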
VHR inh abs = VHR1 phosphatase inhibitors, primary screen, biochemical, absorbance, uHTS | inhibition, % at 13.3 µM | recombinant VHR phosphatase, pNPP absorbance | 290,000 compounds, 0.52% hits | Dual specificity protein phosphatase 3 (Homo sapiens), P51452; in the data active = inhibition above about 50%
SARS 3CLpro inh = SARS-CoV 3CLpro protease inhibitors, primary screen, biochemical, quenched FRET; inhibition, % at 6 µM; Replicase polyprotein 1ab (Severe acute respiratory syndrome coronavirus), P0C6X7; recombinant SARS-CoV 3CLpro, quenched FRET peptide cleavage; AID 1706, 2009; 290,000 compounds, 0.14% hits; in the data active = inhibition above about 12%
RecA intein inh = Mtb RecA intein splicing inhibitors, primary screen, biochemical, fluorescence, HTS | cell-free RecA intein splicing | Protein RecA (Mycobacterium tuberculosis (strain ATCC 25618 / H37Rv)), P9WHJ3 | 290,000 compounds, 0.75% hits | inhibition, % (concentration not given with the values); in the data active = inhibition above about 30%;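 also: 0% = vehicle wells and 100% = reference inhibitor control wells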
Target sequence (P9WHJ3 whole entry, looked up): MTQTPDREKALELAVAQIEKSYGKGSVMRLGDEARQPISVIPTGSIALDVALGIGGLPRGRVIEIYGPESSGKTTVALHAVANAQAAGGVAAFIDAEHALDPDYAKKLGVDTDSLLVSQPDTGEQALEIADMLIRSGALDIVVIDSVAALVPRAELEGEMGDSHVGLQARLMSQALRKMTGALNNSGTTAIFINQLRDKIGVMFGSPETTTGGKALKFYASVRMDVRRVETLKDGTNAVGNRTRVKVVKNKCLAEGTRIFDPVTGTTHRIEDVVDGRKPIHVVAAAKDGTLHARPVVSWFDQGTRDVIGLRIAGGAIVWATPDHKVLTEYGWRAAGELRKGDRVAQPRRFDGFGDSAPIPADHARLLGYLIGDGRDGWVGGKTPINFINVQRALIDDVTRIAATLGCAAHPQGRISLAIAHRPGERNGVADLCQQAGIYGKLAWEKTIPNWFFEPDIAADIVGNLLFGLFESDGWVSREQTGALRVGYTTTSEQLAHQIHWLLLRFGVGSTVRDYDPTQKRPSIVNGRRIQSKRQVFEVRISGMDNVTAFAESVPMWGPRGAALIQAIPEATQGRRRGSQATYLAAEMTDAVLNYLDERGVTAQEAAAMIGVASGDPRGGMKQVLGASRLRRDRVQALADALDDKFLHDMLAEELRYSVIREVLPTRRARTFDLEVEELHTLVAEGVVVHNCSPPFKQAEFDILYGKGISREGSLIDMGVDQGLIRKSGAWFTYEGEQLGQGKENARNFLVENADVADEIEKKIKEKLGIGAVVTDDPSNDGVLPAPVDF
Mtb FBA confirm = M. tuberculosis aldolase blockers, biochemical, fluorescence, strain H37Rv, confirmation; shares compounds with Mtb FBA inh; purified M. tuberculosis FBA, fluorescence read-out; inhibition, % at 1 µM; 5,600 compounds, 78% hits; in the data active = inhibition above about 27%;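 also: 0% = vehicle wells and 100% = reference inhibitor wells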
GDH-TPI counter-2 = GDH-TPI coupling enzyme inhibitors, artefact control for M. tuberculosis FBA inhibitor project, biochemical, fluorescence, high throughput; inhibition, % at 1 µM; GDH-TPI coupled enzyme counterscreen; shares compounds with Mtb FBA inh; 5,600 compounds, 81% hits; in the data active = inhibition above about 10%
* hit, by the source's call; i = inactive; . = no result shown; + = active, no number. Hits are enriched below; roughly 4.7% of the tested compounds scored in any of these assays. Rule as the data show it, unless noted: active = inhibition above about 30%; inactive = the rest.

SMILES	GDH-TPI counter-1	CCHF vOTU inh	Mtb FBA inh	VHR inh abs	SARS 3CLpro inh	RecA intein inh	Mtb FBA confirm	GDH-TPI counter-2
C(=N\Nc1nncc2ccccc12)/c1cccnc1	.	0	.	.	.	.	.	.
Cn1cnc([N+](=O)[O-])c1Sc1ccc(Br)cc1	6	7	0	7	1	25	.	.
Nc1cc2nc[nH]c2cc1N	11	-16	32*	8	-3	-5	55*	51*
CCOc1cc(C=NNC(=O)N(c2ccccc2)c2ccccc2)ccc1O	.	.	-1	.	.	.	.	.
CNC(=S)Nc1cc2oc3ccccc3c2cc1OC	11	-5	2	4	4	-1	.	.
COc1ccc(NC(=O)c2cc(C3CCCCN3S(=O)(=O)c3ccc(F)cc3F)on2)c(C)c1 (configuration not stated)	-3	15	0	.	.	.	.	.
Cc1ccc(OCC(=O)OC(C)CN2CCCCC2)cc1 (configuration not stated)	1	-16	0	-4	-5	1	.	.
CN1C(=O)c2ccccc2N(C)C1c1ccccc1Cl (configuration not stated)	-7	-90	64*	-28	-1	-7	57*	38*
Cc1c(O)ccc2c(CN3CCN(Cc4ccccc4)CC3)cc(=O)oc12	4	-154	36*	21	-2	-3	+	+
COc1ccc2c(c1)c(=O)oc1c(C)c(OCc3cc(C(=O)O)oc3C)ccc12	3	-24	43*	116	6	1	-4	-7
COCc1cc(C)[nH]c(=O)c1C#N	18	-31	66*	33	1	-18	53*	41*
Cc1ccc(NC(=O)c2ccccc2F)nc1	3	-33	33*	-9	-5	0	96*	78*
O=C(O)/C=C\C(=O)Nc1ccccc1C(=O)NCc1ccccc1	10	-9	52*	18	-3	0	-5	-3
Cc1cc(-c2ccccc2)nc(N/N=C/c2ccccc2)n1	17	5	4	-3	0	-5	.	.
CN(C)CCNC(=O)c1coc(=O)c(Br)c1	10	-39	66*	29	-2	-2	+	+
Nc1ccccc1C(=O)NCc1ccco1	1	-33	52*	22	6	0	83*	59*
Cc1c(CCC(=O)O)c(=O)oc2cc(OCc3cccc(F)c3)ccc12	8	-46	86*	-10	5	-2	9	0
CCOC(=O)C1CCN(C(=O)Nc2ccc3nc(C)c(C)nc3c2)CC1	11	-102	78*	13	-4	0	115*	77*
O=C(COC(=O)CNC(=O)C1CCCCC1)NCc1ccc(Cl)cc1	-1	-6	3	.	.	.	.	.
CCc1ccc(Nc2n[n+](-c3ccccc3)c(-c3ccc(N(CC)CC)cc3)s2)cc1	8	16	51*	25	-6	-21	36*	35*
CC1(NC(=O)CCc2nc3ccccc3c(=O)[nH]2)CCS(=O)(=O)C1 (configuration not stated)	1	-4	0	2	3	-3	.	.
Cc1cccn2c(=O)c3cc(C(=O)NC4CCCC4)c(=N)n(Cc4ccc(F)cc4)c3nc12	0	-43	60*	-2	-3	-262	6	1
COc1cc(N=Cc2c(CO)cnc(C)c2O)cc(OC)c1OC	5	-23	82*	90	-4	-2	63*	63*
COc1cc(OC)cc(C(=O)Nc2cccc(NC(=O)c3cc(OC)cc(OC)c3)n2)c1	-6	-6	0	.	.	0	.	.
OCCNc1nc(N2CCN(c3ccccc3)CC2)nc2ccccc12	13	-6	107*	25	0	-1	+	177*
SMILES	GDH-TPI counter-1	CCHF vOTU inh	Mtb FBA inh	VHR inh abs	SARS 3CLpro inh	RecA intein inh	Mtb FBA confirm	GDH-TPI counter-2
Cc1ccc(Cn2cc(COC(=O)Nc3ccc(F)cc3)nn2)cc1	.	-2	.	.	.	.	.	.
COc1ccc(-c2cc(C(F)F)n3ncc(C(=O)NCC4CCCO4)c3n2)cc1 (configuration not stated)	26	-19	29*	-5	-7	-23	96*	76*
C#CCn1c(-c2cccs2)nc2ccccc21	10	-8	68*	35	6	0	61*	39*
O=C(Nc1ccc(N2CCN(C(=O)c3cccs3)CC2)cc1)c1ccc(F)cc1	9	8	3	31	1	10	.	.
COc1ccc2c(c1)c(=O)oc1c(C)c(OC(C)C(=O)NCC3CCC(C(=O)O)CC3)ccc12 (configuration not stated)	9	-35	35*	8	3	-5	92*	81*
NC(=O)c1ccccc1OCc1nnc(-c2ccccc2Br)o1	-1	6	-7	10	-1	1	.	.
C/C(=C\COc1ccc2ccc(=O)oc2c1)CC[C@@H](O)C(C)(C)O	16	-26	83*	.	.	.	-5	-5
CN1CCN(c2ncnc3c2sc2nc(N4CCOCC4)c4c(c23)CCC4)CC1	.	.	.	.	0	.	.	.
CC(C)CN(C(=O)COC(=O)c1ccccc1SCC(=O)N1CCCC1)C1CCS(=O)(=O)C1 (configuration not stated)	10	-4	5	.	.	.	.	.
Cc1ccc(/C=N/Nc2nc(C)cc(C)n2)cc1	11	-6	2	33	0	-2	.	.
CCN(CC)CCN(Cc1cc2cc3c(cc2[nH]c1=O)OCO3)C(=S)NCC1CCCO1 (configuration not stated)	17	-48	56*	-17	3	-2	95*	70*
N#CCS(=O)(=O)c1cccc[n+]1[O-]	.	-5	.	.	.	.	.	.
N#Cc1c(-c2ccccc2)cc(C2CC2)nc1N	15	-19	13	17	6	1	.	.

Source: PubChem BioAssay (several laboratories)
